# According to the supplement of paper PMC6089552:
# Hit rate of the full screen: of about 3,200 compounds, about 300 (9.4%) showed activity. The full list was thinned out, with actives kept by preference.
# Tested on: A673/TR/shEF
# Experiment: cell viability (LOESS-normalised, relative to median of negative controls) (log2 ratio); higher = more viable cells (less compound effect), active = hit call of the paper (over 3 MAD below the median)
# Conditions: treatment time: 72 h
# In short: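 Doxycycline, present or absent from 24 h before compounds, was used to induce EWS-FLI1 shRNA knockdown in A673/TR/shEF Ewing sarcoma cells at 1,500 per well in 384-well plates. Cells then received library compounds at two or more concentrations, or DMSO controls, for three days. Viability was measured by CellTiter-Glo luminescence on an Envision reader, and per-plate LOESS correction, division by the negative-control median and log2 transformation followed.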
# [1] = 0.25 µM, library screen: screen2, EWS-FLI1 expression: high (no doxycycline)
# [2] = 0.25 µM, library screen: screen2, EWS-FLI1 expression: low (doxycycline-induced shRNA knockdown)
# [3] = 2.5 µM, library screen: screen2, EWS-FLI1 expression: high (no doxycycline)
# [4] = 2.5 µM, library screen: screen2, EWS-FLI1 expression: low (doxycycline-induced shRNA knockdown)
# [5] = 0.25 µM, library screen: screen1, EWS-FLI1 expression: high (no doxycycline)
# [6] = 0.25 µM, library screen: screen1, EWS-FLI1 expression: low (doxycycline-induced shRNA knockdown)
# [7] = 2.5 µM, library screen: screen1, EWS-FLI1 expression: high (no doxycycline)
# [8] = 2.5 µM, library screen: screen1, EWS-FLI1 expression: low (doxycycline-induced shRNA knockdown)
# [9] = 0.103 µM, library screen: screen3, EWS-FLI1 expression: high (no doxycycline)
# [10] = 0.103 µM, library screen: screen3, EWS-FLI1 expression: low (doxycycline-induced shRNA knockdown)
# [11] = 0.308 µM, library screen: screen3, EWS-FLI1 expression: high (no doxycycline)
# [12] = 0.308 µM, library screen: screen3, EWS-FLI1 expression: low (doxycycline-induced shRNA knockdown)
# [13] = 0.926 µM, library screen: screen3, EWS-FLI1 expression: high (no doxycycline)
# [14] = 0.926 µM, library screen: screen3, EWS-FLI1 expression: low (doxycycline-induced shRNA knockdown)
# [15] = 2.8 µM, library screen: screen3, EWS-FLI1 expression: high (no doxycycline)
# [16] = 2.8 µM, library screen: screen3, EWS-FLI1 expression: low (doxycycline-induced shRNA knockdown)
# [17] = 8.3 µM, library screen: screen3, EWS-FLI1 expression: high (no doxycycline)
# [18] = 8.3 µM, library screen: screen3, EWS-FLI1 expression: low (doxycycline-induced shRNA knockdown)
# [19] = 25 µM, library screen: screen3, EWS-FLI1 expression: high (no doxycycline)
# [20] = 25 µM, library screen: screen3, EWS-FLI1 expression: low (doxycycline-induced shRNA knockdown)
smiles,measurement,setting,value
CC12CCC(=O)C=C1CCC1C2C(O)CC2(C)C1CCC2(O)C(=O)COC(=O)CCC(=O)O (configuration not stated),cell viability (log2),[1],0.252 (inactive)
same,cell viability (log2),[2],0.0354 (inactive)
same,cell viability (log2),[3],0.189 (inactive)
same,cell viability (log2),[4],0.145 (inactive)
CCSCCOC(=O)C1=C(C)NC2=C(C(=O)CC(C)(C)C2)C1c1coc2ccccc2c1=O (configuration not stated),cell viability (log2),[5],0.0909 (inactive)
same,cell viability (log2),[6],0.0763 (inactive)
same,cell viability (log2),[7],0.107 (inactive)
same,cell viability (log2),[8],0.00786 (inactive)
CCOc1ccc2nc(SC)nc(C)c2c1,cell viability (log2),[5],0.0636 (inactive)
same,cell viability (log2),[6],0.0768 (inactive)
same,cell viability (log2),[7],0.137 (inactive)
same,cell viability (log2),[8],-0.103 (inactive)
CC1CC2C3CCC4=CC(=O)C=CC4(C)C3C(=O)CC2(C)[C@@]1(O)C(=O)CO (some centres not stated),cell viability (log2),[9],0.145 (inactive)
same,cell viability (log2),[10],-0.00246 (inactive)
same,cell viability (log2),[11],0.132 (inactive)
same,cell viability (log2),[12],0.12 (inactive)
same,cell viability (log2),[13],0.101 (inactive)
same,cell viability (log2),[14],0.0958 (inactive)
same,cell viability (log2),[15],0.116 (inactive)
same,cell viability (log2),[16],0.077 (inactive)
same,cell viability (log2),[17],0.0168 (inactive)
same,cell viability (log2),[18],0.08 (inactive)
same,cell viability (log2),[19],0.0762 (inactive)
same,cell viability (log2),[20],0.0993 (inactive)
COc1ccc(CN2CCN(Cc3ccccc3Br)CC2)cc1OC,cell viability (log2),[5],0.0838 (inactive)
same,cell viability (log2),[6],0.133 (inactive)
same,cell viability (log2),[7],0.0605 (inactive)
same,cell viability (log2),[8],0.115 (inactive)
Cc1cc(O)c2c(c1)Cc1cccc(O)c1C2=O,cell viability (log2),[5],0.119 (inactive)
same,cell viability (log2),[6],0.00964 (inactive)
same,cell viability (log2),[7],0.16 (inactive)
same,cell viability (log2),[8],0.111 (inactive)
O=C1CSC(=O)N1CCN1C(=O)SC(=Cc2ccc(O)cc2)C1=O,cell viability (log2),[5],0.0789 (inactive)
same,cell viability (log2),[6],0.0957 (inactive)
same,cell viability (log2),[7],0.0804 (inactive)
same,cell viability (log2),[8],-0.00491 (inactive)
O=C(Oc1cc(O)cc2c1CC(OC(=O)c1cc(O)c(O)c(O)c1)C(c1ccc(O)c(O)c1)O2)c1cc(O)c(O)c(O)c1 (configuration not stated),cell viability (log2),[5],0.117 (inactive)
same,cell viability (log2),[6],-0.00743 (inactive)
same,cell viability (log2),[7],0.128 (inactive)
same,cell viability (log2),[8],-0.0369 (inactive)
CCCCCCCCCCCCCCCCCC(=O)NCC(COP(=O)([O-])OCC[N+](C)(C)C)OCC (configuration not stated),cell viability (log2),[1],0.252 (inactive)
same,cell viability (log2),[2],0.0979 (inactive)
same,cell viability (log2),[3],0.243 (inactive)
same,cell viability (log2),[4],0.0461 (inactive)
CC(CN1c2ccccc2Sc2cccnc21)N(C)C (configuration not stated),cell viability (log2),[5],0.132 (inactive)
same,cell viability (log2),[6],0.0453 (inactive)
same,cell viability (log2),[7],0.0549 (inactive)
same,cell viability (log2),[8],0.034 (inactive)
COc1cc2ncnc(Nc3cccc(Cl)c3)c2cc1OC,cell viability (log2),"0.025 µM, library screen: screen1, EWS-FLI1 expression: high (no doxycycline)",0.237 (inactive)
same,cell viability (log2),"0.025 µM, library screen: screen1, EWS-FLI1 expression: low (doxycycline-induced shRNA knockdown)",0.01 (inactive)
same,cell viability (log2),[5],0.289
same,cell viability (log2),[6],0.0337 (inactive)
same,cell viability (log2),[1],0.134 (inactive)
same,cell viability (log2),[2],0.0168 (inactive)
same,cell viability (log2),[7],-0.137 (active)
same,cell viability (log2),[8],0.122 (inactive)
same,cell viability (log2),[3],0.175 (inactive)
same,cell viability (log2),[4],0.00846 (inactive)
same,cell viability (log2),"25 µM, library screen: screen1, EWS-FLI1 expression: high (no doxycycline)",-0.119 (active)
same,cell viability (log2),"25 µM, library screen: screen1, EWS-FLI1 expression: low (doxycycline-induced shRNA knockdown)",0.297
COCC(=O)NC/C=C/c1ccc2ncnc(Nc3ccc(Oc4ccc(C)nc4)c(C)c3)c2c1,cell viability (log2),[9],0.0492 (inactive)
same,cell viability (log2),[10],0.0262 (inactive)
same,cell viability (log2),[11],-0.0204 (inactive)
same,cell viability (log2),[12],0.0495 (inactive)
same,cell viability (log2),[13],-0.0118 (inactive)
same,cell viability (log2),[14],0.013 (inactive)
same,cell viability (log2),[15],-0.0655 (inactive)
same,cell viability (log2),[16],-0.0248 (inactive)
same,cell viability (log2),[17],-0.00849 (inactive)
same,cell viability (log2),[18],0.0384 (inactive)
same,cell viability (log2),[19],-0.127 (inactive)
same,cell viability (log2),[20],-0.105 (inactive)
C#Cc1cccc(Nc2ncnc3cc(OCCOC)c(OCCOC)cc23)c1,cell viability (log2),[9],0.107 (inactive)
same,cell viability (log2),[10],0.0915 (inactive)
same,cell viability (log2),[11],0.189 (inactive)
same,cell viability (log2),[12],0.0523 (inactive)
same,cell viability (log2),[13],0.0696 (inactive)
same,cell viability (log2),[14],0.0933 (inactive)
same,cell viability (log2),[15],0.0439 (inactive)
same,cell viability (log2),[16],0.0596 (inactive)
same,cell viability (log2),[17],0.105 (inactive)
same,cell viability (log2),[18],0.0233 (inactive)
same,cell viability (log2),[19],-0.0778 (inactive)
same,cell viability (log2),[20],-0.0451 (inactive)
COc1cc2ncnc(Nc3ccc(O)cc3)c2cc1OC,cell viability (log2),[1],0.241 (inactive)
same,cell viability (log2),[2],0.0114 (inactive)
same,cell viability (log2),[3],0.112 (inactive)
same,cell viability (log2),[4],0.0956 (inactive)
CN(C)c1cc2c(Nc3ccc4c(cnn4Cc4ccccc4)c3)ncnc2cn1,cell viability (log2),[1],0.124 (inactive)
same,cell viability (log2),[2],0.0545 (inactive)
same,cell viability (log2),[3],0.147 (inactive)
same,cell viability (log2),[4],0.0613 (inactive)
C#Cc1cccc(Nc2ncnc3cc(OC)c(OCCCCCCC(=O)NO)cc23)c1,cell viability (log2),[9],-0.0787 (inactive)
same,cell viability (log2),[10],-0.0134 (inactive)
same,cell viability (log2),[11],-0.0791 (inactive)
same,cell viability (log2),[12],-0.0194 (inactive)
same,cell viability (log2),[13],-0.53 (active)
same,cell viability (log2),[14],-0.197 (active)
same,cell viability (log2),[15],-1.73 (active)
same,cell viability (log2),[16],-0.607 (active)
same,cell viability (log2),[17],-2.92 (active)
same,cell viability (log2),[18],-0.618 (active)
same,cell viability (log2),[19],-3.65 (active)
same,cell viability (log2),[20],-1.64 (active)
CC(C)CC1NC(=O)CNC1=O (configuration not stated),cell viability (log2),[5],0.138 (inactive)
same,cell viability (log2),[6],0.0779 (inactive)
same,cell viability (log2),[7],0.0859 (inactive)
same,cell viability (log2),[8],0.0262 (inactive)
Oc1ccc2c(c1)O[C@H](c1ccc(O)c(O)c1)[C@@H](O)C2,cell viability (log2),[5],0.0741 (inactive)
same,cell viability (log2),[6],-0.0244 (inactive)
same,cell viability (log2),[7],0.0985 (inactive)
same,cell viability (log2),[8],0.085 (inactive)
